Active and inactive are the calls of the source. How the source made its calls: active means hit-call score of the fitted dose curve at least 0.9, where 1 is the maximum; inactive means score below 0.9.

Read-out in test [1]: Urokinase-type plasminogen activator receptor (uPAR), PLAUR (gene 5329)
Description: BSK_CASM3C_uPAR: BioMAP Diversity Plus: CASM3C Assay for Urokinase-type plasminogen activator receptor (uPAR) Biomarker Activity (AID 2283054).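 Further: cell-surface uPAR protein level quantified by ELISA.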 As to conditions: primary human coronary artery smooth muscle cells; actives raise or lower the signal.

Read-out in test [2]: Vascular cell adhesion molecule 1 (VCAM1), VCAM1 (gene 7412)
Put plainly: BSK_CASM3C_VCAM1: BioMAP Diversity Plus: CASM3C Assay for Vascular cell adhesion molecule 1 (VCAM1) Biomarker Activity (AID 2283055).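 Further: VCAM-1 protein level quantified by ELISA on the cells.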 The conditions noted are these: primary human coronary artery smooth muscle cells; actives raise or lower the signal.

Read-out in test [3]: Collagen III, COL3A1 (gene 1281)
Put plainly: BSK_hDFCGF_CollagenIII: BioMAP Diversity Plus: hDFCGF Assay for Collagen III Biomarker Activity (AID 2283056). As to conditions: primary human foreskin fibroblasts; actives raise or lower the signal. Summed up:
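hDFCGF primary human dermal fibroblasts; 24 h chemical exposure; collagen III by ELISA; bidirectional curve fit vs DMSO baseline (gain or loss of signal).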

Read-out in test [4]: Interleukin-8 (IL8), CXCL8 (gene 3576)
Description: BSK_hDFCGF_IL8: BioMAP Diversity Plus: hDFCGF Assay for Interleukin-8 (IL8) Biomarker Activity (AID 2283058). The conditions noted are these: primary human foreskin fibroblasts; actives raise or lower the signal. Summed up:
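ELISA read-out of IL-8 from primary human foreskin fibroblast cultures taken 24 h after dosing; values are bidirectional fits relative to DMSO vehicle.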

A short description of test [5]: BSK_hDFCGF_Proliferation: Cell Proliferation Assessment in the BioMAP Diversity Plus: hDFCGF Assay (AID 2283059).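 Further: curves fitted for both rise and fall of signal versus DMSO baseline.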 The conditions noted are these: primary human foreskin fibroblasts. Summed up: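 Primary human foreskin fibroblasts, sub-confluent; […]; 10% TCA fix, 0.1% SRB stain, A560 total protein. Gain/loss fitted bidirectionally vs DMSO control.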
Read-out in test [6]: Macrophage colony-stimulating factor (MCSF), CSF1 (gene 1435)
Description: BSK_hDFCGF_MCSF: BioMAP Diversity Plus: hDFCGF Assay for Macrophage colony-stimulating factor (MCSF) Biomarker Activity (AID 2283060). As to conditions: primary human foreskin fibroblasts; actives raise or lower the signal. Summed up:
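ELISA read-out of M-CSF in human dermal foreskin fibroblast cultures, 24 h after chemical dosing; gain or loss of signal fitted bidirectionally relative to DMSO baseline.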

Test [7] is described as follows: BSK_hDFCGF_SRB: Viability Assessment in the BioMAP Diversity Plus: hDFCGF Assay (AID 2283061).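 Further: cells exposed to compound for 24 h before the read.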 As to conditions: primary human foreskin fibroblasts. Summed up: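 Primary human foreskin fibroblasts; 24 h post-dose; fixed 10% TCA, stained 0.1% SRB, A560 read; total protein as overt cytotoxicity measure; curves fit bidirectionally vs DMSO control.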
Read-out in test [8]: TIMP metallopeptidase inhibitor 1 (TIMP1), TIMP1 (gene 7076)
Description: BSK_hDFCGF_TIMP1: BioMAP Diversity Plus: hDFCGF Assay for TIMP metallopeptidase inhibitor 1 (TIMP1) Biomarker Activity (AID 2283062). The conditions noted are these: primary human foreskin fibroblasts; actives raise or lower the signal. Summed up: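 ELISA readout of TIMP-1 from human dermal foreskin fibroblast cultures 24 h post-dosing. Curves were fitted in both directions against DMSO baseline, with SRB total-protein staining in parallel cultures as a cytotoxicity check.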

Read-out in test [9]: Epidermal growth factor receptor (EGFR), EGFR (gene 1956)
Description: BSK_hDFCGF_EGFR: BioMAP Diversity Plus: hDFCGF Assay for Epidermal growth factor receptor (EGFR) Biomarker Activity (AID 2283057). The conditions noted are these: primary human foreskin fibroblasts; actives raise or lower the signal. Summed up:
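Primary human foreskin fibroblasts were exposed to compound for 24 h, after which cell-surface EGFR was quantified by ELISA. Activity was fitted bidirectionally against the DMSO negative control as baseline.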

`CC(=O)OC[C@H]1O[C@@](COC(C)=O)(O[C@H]2O[C@H](COC(C)=O)[C@@H](OC(C)=O)[C@H](OC(C)=O)[C@H]2OC(C)=O)[C@@H](OC(C)=O)[C@@H]1OC(C)=O`: the outcome in test [1], in test [2], in test [3], in [4], in test [5] and in test [6] was inactive. The outcome in test [7] and in [8] was inactive.
Take `C=CCCCCCCCCC(=O)O`: the result in [1], in test [2], in [3], in test [9], in [4] and in [5] was inactive. Besides, the result in test [6], in test [7] and in test [8] was inactive.
Regarding `CCCC(=O)OCC`, the outcome in test [1], in test [2], in [3], in test [4], in test [5] and in test [6] was inactive. For the same compound, the outcome in [7] and in [8] was inactive.
Take `CC(C)=CCCC(C)CCO` (stereo unspecified): the outcome in test [1], in [2], in [3], in test [4], in test [6] and in test [7] was inactive. In addition, the outcome in test [8] was inactive. The AC50 – broadly, the concentration at which the activity in the assay is half-maximal – in [5] was 26.4 µM (active).
With `Cn1c(=O)cc(Oc2ccc(F)cc2F)c2cnc(NCC(C)(C)O)nc21`, the result in test [1], in [2], in [3], in test [4], in [5] and in [7] was inactive. Moreover, in [8], the result was inactive. Moreover, the half-maximal activity concentration (AC50) in test [6] was 0.691 µM (active).
With `CC(=O)OCCC(C)C`, the outcome in [1], in test [2], in test [3], in [9], in test [4] and in test [5] was inactive. Further, the outcome in [6], in test [7] and in test [8] was inactive.
Regarding `CC(O)CN(CCN(CC(C)O)CC(C)O)CC(C)O` (stereo unspecified), the outcome in test [1], in test [2], in test [3], in [4], in test [5] and in test [6] was inactive. Also, the result in test [7] and in [8] was inactive.
Consider `CC(C)CCO`, for which the result in [1], in [2], in test [3], in test [4], in [6] and in test [7] was inactive. Moreover, the result in test [8] was inactive. For the same compound, the AC50 in [5] was 17.2 µM (active).
As for `COc1cccc(-c2ccc(/C=C\CN3CCCCCC3)cc2Cl)c1`, the AC50 in [1] is 25.9 µM (active); in test [3] it was 12.1 µM (active); in test [4], 34.1 µM (active); in test [5], 3.59 µM (active); in test [6], 22.4 µM (active); in test [7], 27.2 µM (active). Moreover, the AC50 in test [8] is 29.1 µM (active). In addition, in [2], the result was inactive.
Consider `O=C(O)c1cc(N=Nc2ccc(S(=O)(=O)Nc3ccccn3)cc2)ccc1O`, for which the result in test [1], in test [2], in [3], in test [4], in test [5] and in test [6] was inactive. Further, the result in test [7] and in test [8] was inactive.
For `Nc1ccc(Nc2ccccc2)cc1`, the AC50 was 2.33 µM (active) in test [1] and 7.37 µM (active) in [5]. In addition, the outcome in test [2], in test [3], in test [4], in test [6], in test [7] and in test [8] was inactive.
Regarding `CC(C)=CCC/C(C)=C\CO`, the outcome in [1], in test [2], in test [3], in test [4], in test [6] and in test [7] was inactive. Further, the result in [8] was inactive. In addition, the half-maximal activity concentration (AC50) in test [5] was 0.171 µM (active).
In the case of `Cc1ccc(S(=O)(=O)O)cc1C`, the outcome in test [1], in test [2], in [3], in test [4], in test [5] and in test [6] was inactive. Besides, the result in test [7] and in test [8] was inactive.
For `Cc1[nH]cnc1C[C@H]1CCc2c(C)c3ccccc3n2C1=O`, the half-maximal activity concentration (AC50) in test [1] is 22 µM (active); in [3] it was 19.2 µM (active); in test [5], 21.9 µM (active). Moreover, the result in test [2], in [4], in test [6], in [7] and in [8] was inactive.
With `CCCCCCCCCCCCCCCO`, the outcome in test [1], in test [2], in test [3], in test [4], in test [6] and in test [7] was inactive. In [8], the outcome was inactive. For the same compound, in test [5], the concentration at half-maximal activity (AC50) is 20 µM (active).
Regarding `Nc1nc2ncc(CNc3ccc(C(=O)N[C@@H](CCC(=O)O)C(=O)O)cc3)nc2c(=O)[nH]1`, the outcome in test [1], in test [2], in test [3], in [9], in test [4] and in [5] was inactive. The result in test [6], in test [7] and in [8] was inactive.
Regarding `CCn1nc(Cc2ccccc2)cc1C1CCN(C[C@H]2C[C@H](N(C)[C@@H](C(=O)O)C(C)C)C[C@@H]2c2cccc(F)c2)CC1`, the result in test [1], in [2], in test [3], in [4], in test [6] and in [7] was inactive. Moreover, the outcome in test [8] was inactive. Besides, the AC50 in test [5] was 12.9 µM (active).
Take `CC(C)c1cccc(C(C)C)c1N1C(=O)c2ccc(O)cc2C1=O`: the half-maximal activity concentration (AC50) in test [1] was 20 µM (active); in test [2], 16.9 µM (active); in [5] it was 9.91 µM (active); in test [6], 14.7 µM (active); in [7], 14.9 µM (active); in test [8] it was 5.39 µM (active). The result in test [3], in test [9] and in test [4] was inactive.
Regarding `CCNc1ccccc1`, the result in [1], in test [2], in test [3], in test [9], in test [4] and in [5] was inactive. The outcome in test [6], in test [7] and in test [8] was inactive.
Consider `CCCCCCCCCCCCc1ccccc1`, for which the outcome in test [1], in test [2], in test [3], in [9], in test [4] and in [5] was inactive. Besides, the result in test [6], in test [7] and in [8] was inactive.
Consider `O=C(O)c1cccc(Oc2ccccc2)c1`, for which the result in [1], in [2], in test [3], in test [9], in [4] and in [5] was inactive. The outcome in test [6], in [7] and in test [8] was inactive.
Take `O=C(CCCCCCCCc1cccnc1)N1CCC(C=C(c2ccccc2)c2ccccc2)CC1`: the AC50 in test [1] is 39.2 µM (active); in test [2], 37.9 µM (active); in test [3], 4.91 µM (active); in [4] it was 10.7 µM (active); in test [5] it was 5.65 µM (active); in test [6], 7.88 µM (active). Also, the AC50 in [7] was 7.83 µM (active); in test [8] it was 7.71 µM (active). In addition, in test [9], the outcome was inactive.
As to `Cc1ccc(O)cc1`, in test [1], the concentration at half-maximal activity (AC50) is 4.24 µM (active). Further, the result in [2], in test [3], in test [4], in test [5], in [6] and in [7] was inactive. Further, the result in test [8] was inactive.
On to `O=C(O)CCN(C1(C(=O)NO)CCCC1)S(=O)(=O)c1ccc(Oc2ccc(F)cc2)cc1`, for which the result in test [1], in test [2], in test [3], in test [9], in [4] and in [5] was inactive. For the same compound, the result in test [6], in [7] and in [8] was inactive.
